Screens: PubChem BioAssay, The Scripps Research Institute Molecular Screening Center
In the library only some 2.9% were active in any assay of this set; here they are far more common.
KLK7 zymogen act – proKLK7 (human) activation, primary screen | P49862 | activation, % at 7 µM | 0.9% of 370,000 active | AID 652039 | purified proKLK7, EDANS-DABCYL substrate fluorescence; 100% is mature enzyme control, 0% vehicle;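 active = activation above the mean of all tested compounds plus 3 SD, computed per campaign excluding outliers beyond control limits, cut at about 13% in these data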
ADAM17 inh – inhibits human ADAM17 | 0.83% of 370,000 active | inhibition, % at 6.95 µM | P78536 | recombinant ADAM17, EDANS/DABCYL FRET peptide cleavage | AID 720648;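 active = inhibition above the mean of compounds lying between control limits plus 3 SD, set per campaign, cut at about 8.5% in these data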
PLCg1 inh – blocks human PLC-gamma1 enzyme activity; purified PLC-gamma1, fluorogenic substrate, fluorescence; inhibition, % at 12.2 µM; 0.84% of 370,000 active; AID 720700
ADAM10 inh – ADAM10 inhibition, QFRET primary screen. O14672. recombinant ADAM10, EDANS/DABCYL FRET peptide cleavage, 3 h. inhibition, % at 7 µM. 0.62% of 370,000 active. AID 720582;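 active = inhibition above a per-campaign cutoff equal to the mean of compounds falling between control-based bounds plus 3 SD, cut at about 20% in these data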
Target sequence (O14672 214-748 limits assumed): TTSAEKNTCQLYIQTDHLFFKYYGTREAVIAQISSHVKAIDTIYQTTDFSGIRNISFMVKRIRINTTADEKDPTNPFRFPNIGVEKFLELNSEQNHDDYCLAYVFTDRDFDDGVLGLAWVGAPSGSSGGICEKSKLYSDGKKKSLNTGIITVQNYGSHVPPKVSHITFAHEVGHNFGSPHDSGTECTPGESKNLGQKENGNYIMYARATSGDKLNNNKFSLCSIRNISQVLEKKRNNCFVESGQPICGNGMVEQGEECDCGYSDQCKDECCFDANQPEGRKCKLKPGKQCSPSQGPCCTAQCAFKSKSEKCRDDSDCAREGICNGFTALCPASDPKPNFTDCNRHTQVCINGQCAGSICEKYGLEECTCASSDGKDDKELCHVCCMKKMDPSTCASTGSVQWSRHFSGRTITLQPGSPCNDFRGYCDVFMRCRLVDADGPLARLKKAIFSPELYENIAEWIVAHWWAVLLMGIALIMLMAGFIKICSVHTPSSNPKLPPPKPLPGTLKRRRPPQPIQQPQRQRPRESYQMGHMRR
PLC-beta3 inh – blocks human PLC-beta3 enzyme activity. inhibition, % at 12.2 µM. Q01970. 0.18% of 370,000 active. Purified PLC-beta3, fluorogenic substrate, fluorescence; in the data active = inhibition above about 11%
PLCg1 ctr – counter-screen for PLC-beta3 inhibitors: inhibitors of human PLC-gamma1 | AID 743258 | shares compounds with PLCg1 inh | 3.1% of 3,300 active | inhibition, % at 12.3 µM | purified PLC-gamma1, fluorogenic substrate, fluorescence
PLCbeta3 conf – confirmation of human PLC-beta3 inhibitors. inhibition, % at 12.3 µM. 1% of 3,300 active. purified PLC-beta3, fluorogenic substrate fluorescence. shares compounds with PLCg1 inh; in the data active = inhibition above about 11%
Hits are given with their value; - = inactive; . = not tested or not shown. Rule as the data show it, unless noted: active = inhibition above about 9.5%; inactive = the rest.

SMILES	KLK7 zymogen act	ADAM17 inh	PLCg1 inh	ADAM10 inh	PLC-beta3 inh	PLCg1 ctr	PLCbeta3 conf
Cn1cnnc1Sc1ccc(C(=O)NCCC23CC4CC(CC(C4)C2)C3)cc1[N+](=O)[O-]	-	-	9.5	-	-	-	-
CCCCc1cc(=O)oc2cc(OCC(=O)N3CCOCC3)ccc12	-	-	-	-	-	.	.
COc1ccc(COC(=O)Oc2ccc(CNC(C)=O)cc2OC)c([N+](=O)[O-])c1	-	-	-	-	-	.	.
COc1ccc([N+](=O)[O-])cc1NC(=O)c1cn(-c2ccc(C)c(C)c2)c(=O)c2ccccc12	-	-	11	-	-	-	-
CCn1c(=O)cc(C(=O)OC)sc1=Nc1ccc(F)c(F)c1	-	-	-	-	-	.	.
CC1(C(=O)NS(=O)(=O)c2ccccc2Cl)CCN1C(=O)Cc1ccccc1Cl (stereo unspecified)	-	-	12	-	-	-	-
C=CCN(C(=O)CNC(=O)c1ccco1)C(C(=O)NC1CCCCC1)c1ccc(F)cc1 (stereo unspecified)	-	-	10	-	-	-	-
O=C(O)/C=C/C(=O)NCc1ccccc1	-	-	10.2	-	-	-	-
O=C(NCCC1=CCCCC1)C(=O)NCC(c1ccco1)N1CCN(c2ccccc2)CC1 (stereo unspecified)	-	-	13	-	-	-	-
CC(C)CCNC(=O)Cc1ccccc1[N+](=O)[O-]	-	-	-	-	-	.	.
CC(C)N(Cc1nc(-c2ccc(Cl)cc2)no1)C(=O)C(c1ccccc1)c1ccccc1	-	-	-	-	-	.	.
CSCCC(NC(=O)c1ccc(Cl)cc1Cl)C(=O)N1CCN(C(=O)c2ccccc2)CC1 (stereo unspecified)	-	-	11	-	-	-	-
c1ccc(N2CCN(c3ncnc4scc(-c5cccs5)c34)CC2)cc1	-	-	11	-	-	-	-
COc1ccc(Oc2cn[nH]c2-c2ccc(O)cc2O)cc1	-	-	-	-	-	.	.
CCOC(=O)/C=C1\SCC(=O)N1CC(=O)NC(C)c1ccccc1 (stereo unspecified)	-	-	-	-	-	.	.
O=C(COC(=O)COc1ccc(Cl)cc1Br)NC1CCCCCC1	-	-	-	-	-	.	.
O=C(NCCc1ccccc1)c1[nH]c(C(F)(F)F)nc1-c1ccccc1	-	-	-	-	-	.	.
CC1CCCN(C(=O)c2ccc(NS(=O)(=O)c3cccc([N+](=O)[O-])c3)cc2)C1 (stereo unspecified)	-	-	16	-	-	-	-
COc1ccc(OC)c(/C=N/NC(=O)C(=O)N/N=C/c2cc(OC)ccc2OC)c1	-	-	-	-	-	.	.
O=C(N=C1SC2CS(=O)(=O)CC2N1c1ccc(Cl)cc1Cl)C1CCCO1 (stereo unspecified)	-	-	-	-	-	.	.
COCC(=O)Nc1cc([N+](=O)[O-])ccc1OC	-	-	13	-	-	-	-
O=c1cc(CN2CCN(Cc3ccccc3)CC2)c2ccc(O)c(O)c2o1	-	-	-	-	-	.	.
CCS(=O)(=O)N1CCCC(C(=O)NCc2ccccc2Cl)C1 (stereo unspecified)	-	-	-	-	-	.	.
CNC(=O)NC1CCCc2ccccc21 (stereo unspecified)	-	-	11	-	-	-	-
Cc1ccccc1Oc1cc(NC(=O)CCCn2nc(C)c([N+](=O)[O-])c2C)cc([N+](=O)[O-])c1	-	-	-	-	-	.	.
SMILES	KLK7 zymogen act	ADAM17 inh	PLCg1 inh	ADAM10 inh	PLC-beta3 inh	PLCg1 ctr	PLCbeta3 conf
Nc1nc(-c2ccco2)nn1C(=O)c1ccc(Cl)cc1	-	-	9.8	-	-	-	-
COc1ccc(NC(=O)CSc2nnnn2-c2ccc(OC)cc2)cc1	-	-	11	-	-	-	-
O=C(CN1CCC(n2nnc3cc(C(F)(F)F)ccc32)CC1)Nc1ccc2c(c1)CCC2	-	-	-	-	-	.	.
O=C(Nc1ccccc1Oc1ccccc1)c1cccc([N+](=O)[O-])c1	-	-	-	-	-	.	.
CS(=O)(=O)n1nc(OC(=O)c2cccs2)cc1N	-	-	12	-	-	-	-
COc1ccccc1C(=O)COC(=O)/C=C/c1ccccc1	-	-	9.6	-	-	-	-
CCOC(=O)c1c2c(n(Cc3ccccc3)c1C)C(=O)C(=O)c1ccccc1-2	-	-	17	-	-	36	11
COc1ccc(/C=N/NC(=O)c2cnccn2)c(OC)c1OC	-	-	-	-	-	.	.
CCOc1cc(CNCCc2ccccc2)ccc1OCC(=O)NC(C)(C)C	-	-	9.9	-	-	-	-
CCCc1cc(=O)[nH]c(SCC(=O)N(C)Cc2ccccc2)n1	-	-	-	-	-	.	.
CCN(CC)c1ccc(NC(=O)COC(=O)CCc2cc(OC)c(OC)c(OC)c2)cc1	-	-	-	-	-	.	.
CCOC(=O)C1(CCCc2ccccc2)CCN(C(=O)C(C)n2cncn2)CC1 (stereo unspecified)	-	-	9.5	-	-	-	-
CC(Nc1ccc(Br)cn1)c1cc(Cl)ccc1O (stereo unspecified)	-	-	9.7	-	-	-	-
CN(Cc1cn(-c2ccccc2)nc1-c1cc2ccccc2o1)C(=O)CCC(=O)O	-	-	10.4	-	-	-	-
Cc1noc(NS(=O)(=O)c2ccc(NC(=O)CCCOc3ccc(Cl)cc3Cl)cc2)c1C	-	-	-	-	-	.	.
C=C(C)CNC(=S)N/N=C(\C)c1ccc(-n2ccnc2)cc1	-	-	-	-	-	.	.
Cc1ccc(C(=O)N2CCN(S(=O)(=O)c3ccc(C)c([N+](=O)[O-])c3)C2)cc1	-	-	10	-	-	-	-
CCOC(=O)C1(Cc2cccc(OC)c2)CCN(C2CCOCC2)CC1	-	-	-	-	-	.	.
CCN1CCN(c2ccc(S(=O)(=O)N3CCCCC3)cc2NC(=O)/C=C/c2cccc(OC)c2OC)CC1	-	-	-	-	-	.	.
S=C(NC1CCCCC1)N1CCc2ccccc2C1	-	-	9.9	-	-	-	-
Cc1cccc(OC(=O)c2cncc(Br)c2)c1	-	-	-	-	-	.	.
CN1CCOc2ccc(S(=O)(=O)NCCc3ccc(Cl)cc3)cc21	-	-	13	-	-	-	-
